Experimental data from the OligoGym collection.

What follows are sequences tested against BDH2 (assay: pooled miR-30 sensor sort-seq; sequence = guide strand). Conditions: shRNA.
Note: reference of the scale not given here.

| Sequence | sensor-assay potency score (higher = more potent) |
| --- | --- |
| TTCCATGATGGACAAAACCAGC | -1.2 |
| TTGGACTCATTAATGTCTGTGG | -0.0604 |
| TATTGCCAGATTTCTGAGCAAG | -1.16 |
| TAATATTGCCAGATTTCTGAGC | -0.452 |
| TTCTTTCTTGTAGAGATGGCGT | -0.55 |
| TTGGTTGTGCTGTACACACATC | -1.05 |
| TTGATCATCAGGTACATGCTGC | 0.603 |
| TTAAAGAGAACATCAAGTCTCT | 0.782 |
| AAACTGATCAATTTGTTTCTTC | 0.524 |
| TTCACAACTCCTTTGACGCTGG | 0.0987 |
| TTACATAAGCAGATTCATCAGA | 0.11 |
| TTTGTTTCTTCTTTGTGACATC | -0.953 |

The sequences below were run against BEST2 in the same assay as above. Conditions: shRNA.

| Sequence | sensor-assay potency score (higher = more potent) |
| --- | --- |
| TAGCGCATGAGTGTGCGCCGGT | -0.558 |
| ATACATCTCGTCCACTGCCAGC | -1.42 |
| TTCAGGTTTTCAAACTTCTTGC | -0.208 |
| AAGCGCTTGAACACCGCGGTGC | 0.183 |
| TACGCTAATCCAGTCATAGTGA | -0.195 |
| TTAAGGGCGCTGTTGTCGCGGA | -1.06 |
| TAGTGAAAGAGCATTCCACATT | -0.946 |
| TAAATCACAAGCTTCTCGAAGT | -0.564 |
